# Reference: PubChem BioAssay (EPA / NIEHS)
# Some compounds were tested as several samples or in several runs, with calls that do not always agree. Active and inactive are the calls of the source. Rule for the calls: active = hit-call score of the fitted dose curve at least 0.9, where 1 is the maximum; inactive = score below 0.9.
# Experiments:
# [1] = APR_HepG2_MitoMembPot_72hr: Apredica 72-hour HepG2 Assay for Mitochondrial Membrane Potential (AID 2282917); details: imaging, actives raise or lower the signal
# Method in brief: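 HepG2 cells exposed 72 h to compounds at 0.39–200 uM (0.5% v/v DMSO, duplicates); MitoTracker Red CMXRos 250 nM loaded 30 min before 3.7% formaldehyde fixation, imaged by HCS fluorescence. Bidirectional fit versus DMSO.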
# [2] = APR_HepG2_MicrotubuleCSK_72hr: Apredica 72-hour HepG2 Assay for Microtubule CSK Stabilty (AID 2282919); details: HepG2 microtubule cytoskeleton, high-content imaging, actives raise or lower the signal
# Method in brief: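 HepG2 human liver cells were dosed for 72 h at ten concentrations from 0.39 to 200 uM in duplicate (0.5% v/v DMSO final). Fixed, permeabilized cells were immunostained for alpha-tubulin (Cy5) with a Hoechst counterstain and imaged at 20x.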
# [3] = APR_HepG2_StressKinase_72hr: Apredica 72-hour HepG2 Assay for Stress Kinase (AID 2282921); details: HepG2 stress kinase (phospho-c-Jun) imaging, actives raise or lower the signal
# Method in brief: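 HepG2 cells treated 72 hr with 0.39–200 uM compound, 0.5% v/v DMSO, duplicate wells. After formaldehyde fixation and Triton permeabilization, stained with anti-phospho-c-Jun (1:500) and Cy3 secondary, imaged at 20x. Fitted in both directions against DMSO.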
# [4] = APR_HepG2_StressKinase_24hr: Apredica 24-hour HepG2 Assay for Stress Kinase (AID 2282922); details: HepG2 stress kinase (phospho-c-Jun) imaging, actives raise or lower the signal
# Method in brief: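 HepG2 cells exposed 24 hr to compound at 0.39–200 uM (10 concentrations, duplicate), 0.5% v/v DMSO final. Fixed in 3.7% formaldehyde, permeabilized with Triton X-100, immunolabeled for phospho-c-Jun with Hoechst 33342; HCS fluorescence imaging, bidirectional fit versus DMSO.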
# [5] = APR_HepG2_NuclearSize_72hr: Apredica 72-hour HepG2 Assay for Nuclear Size (AID 2282925); details: high-content imaging, actives raise or lower the signal
# Method in brief: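 HepG2 cells were exposed to compounds at ten concentrations from 0.39 to 200 uM (duplicate, 0.5% DMSO final) for 72 hr. After fixation in 3.7% formaldehyde, nuclei were stained with Hoechst 33342 (2 ug/mL) and imaged at 20x.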
# [6] = biological target: CCAAT/enhancer-binding protein beta (Homo sapiens) (UniProt P17676); experiment: ATG_C_EBP_CIS: Attagene CIS-FACTORIAL HepG2 Assay for human CCAAT/Enhancer Binding Protein (C/EBP) beta (AID 2282927); details: HepG2 Attagene cis-factorial transcription factor reporter; actives raise or lower the signal
# Method in brief: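 Chemical-treated HepG2 cells (24 h) bearing cis-regulated reporter constructs were processed for total RNA, then reverse transcription, PCR amplification, fluorescent primer extension and fragment analysis; gain- and loss-of-signal were fitted against DMSO.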
# [7] = ATG_CMV_CIS: Attagene CIS-FACTORIAL HepG2 Assay for human CMV (Internal Marker) (AID 2282928); details: HepG2 CMV promoter reporter, transcription factor profiling; actives raise or lower the signal;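 note: endpoint acts as a background internal control marker rather than a target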
# Method in brief: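 CMV internal-marker background readout in transiently transfected HepG2 cells bearing cis-regulated reporter units. Reporter mRNA is measured 24 h after dosing by RT-PCR and capillary electrophoresis, with bidirectional fitting against DMSO.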
# [8] = ATG_DR4_LXR_CIS: Attagene CIS-FACTORIAL HepG2 Assay for human Liver X Receptor (LXR), DR4 submotif (AID 2282929); details: HepG2 Attagene DR4 cis-reporter, mRNA transcription; actives raise or lower the signal
# Method in brief: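 Endogenous factor activity at a DR4 cis-element is read as reporter mRNA in transiently transfected HepG2 cells. Exposure lasts 24 h; transcripts are amplified, fluorescently labelled and sized by capillary electrophoresis, with DMSO as baseline.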
# [9] = biological target: Aryl hydrocarbon receptor (Homo sapiens) (UniProt P35869); experiment: ATG_Ahr_CIS: Attagene CIS-FACTORIAL HepG2 Assay for human Aryl Hydrocarbon Receptor (Ahr) (AID 2282930); details: HepG2 AhR cis-factorial reporter transcription; actives raise or lower the signal
# Method in brief: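 Following 24 h of chemical dosing, transfected HepG2 liver cells with cis-driven reporter units were lysed for RNA; reporter mRNA was quantified via RT-PCR and capillary electrophoresis, and responses fitted bidirectionally from DMSO.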
# [10] = ATG_AP_1_CIS: Attagene CIS-FACTORIAL HepG2 Assay for human Activator Protein 1 (AP-1) (AID 2282931); details: HepG2 Attagene cis-factorial AP-1 reporter mRNA; actives raise or lower the signal
# Method in brief: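 Fluorescence of labelled PCR fragments separated by capillary electrophoresis gives reporter mRNA levels. HepG2 with transfected cis-regulated reporter units, 24 h exposure; DMSO serves as baseline for bidirectional curve fits.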
# [11] = ATG_AP_2_CIS: Attagene CIS-FACTORIAL HepG2 Assay for human Activator Protein 2 (AP-2) (AID 2282932); details: HepG2 AP-2 cis-reporter, Attagene transcription factor profiling; actives raise or lower the signal
# Method in brief: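 Bidirectional curve fitting against DMSO was applied to reporter mRNA signals from HepG2 cells 24 h after dosing. Cis-promoter reporter units, transiently transfected, were read by RT-PCR plus capillary electrophoresis.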
# [12] = ATG_BRE_CIS: Attagene CIS-FACTORIAL HepG2 Assay for human Bone Morphogenetic Protein (BMP) Response Element (BRE) (AID 2282933); details: HepG2 BMP response element reporter, Attagene transcription factor profiling; actives raise or lower the signal
# Method in brief: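 After a 24 h chemical treatment, transiently transfected HepG2 cells were lysed for RNA; reporter transcripts were quantified by fluorescent RT-PCR and capillary electrophoresis, normalised to DMSO.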
# [13] = biological target: Retinoic acid receptor alpha (Homo sapiens) (UniProt P10276); experiment: ATG_DR5_RAR_CIS: Attagene CIS-FACTORIAL HepG2 Assay for human Retinoic Acid Receptor Alpha (RARE), DR5 submotif (AID 2282934); details: HepG2 Attagene cis-factorial RARE DR5 reporter, mRNA; actives raise or lower the signal
# Method in brief: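 Transfected HepG2 reporter cells are exposed to chemicals for 24 h. Then RNA is extracted and the DR5 element reporter transcript is measured by RT-PCR and capillary electrophoresis, with bidirectional curve fitting relative to DMSO.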
# [14] = biological target: Transcription factor E2F1 (Homo sapiens) (UniProt Q01094); experiment: ATG_E2F_CIS: Attagene CIS-FACTORIAL HepG2 Assay for human E2F Transcription Factor 1 (AID 2282935); details: HepG2 Attagene cis-reporter, E2F reporter RNA transcripts; actives raise or lower the signal
# Method in brief: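 Multiplexed cis-reporter assay: HepG2, transient transfection, 24 h dosing, mRNA quantitation by labeled RT-PCR and CE.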
# [15] = APR_HepG2_MitoMass_72hr: Apredica 72-hour HepG2 Assay for Mitochondrial Mass (AID 2282924); details: high-content imaging, actives raise or lower the signal;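 note: MitoTracker Red CMXRos stain intensity per cell imaged as mitochondrial mass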
# Method in brief: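 HepG2 cells were exposed for 72 hr to compounds at 0.39–200 uM (ten concentrations, duplicate, 0.5% v/v DMSO final). Live cells were stained with 250 nM MitoTracker Red CMXRos for 30 min, then fixed in 3.7% formaldehyde and imaged by HCS fluorescence.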
# [16] = APR_HepG2_P-H2AX_24hr: Apredica 24-hour HepG2 Assay for H2AX Phosphorylation (AID 2282920); details: high-content imaging, actives raise or lower the signal
# Method in brief: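 Human HepG2 liver cells, treated 24 hr with test chemicals (0.39–200 uM, final DMSO 0.5% v/v), are fixed and co-stained for phospho-H2A.x and c-Jun with Hoechst. Imaged intensity is fitted in both directions against DMSO controls.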
# [17] = APR_HepG2_p53Act_72hr: Apredica 72-hour HepG2 Assay for p53 Activation (AID 2282923); details: high-content imaging, actives raise or lower the signal;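 note: average cellular p53 protein immunofluorescence intensity in HepG2 cells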
# Method in brief: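 HepG2 cells exposed 72 h to 0.39–200 uM in 0.5% DMSO, duplicates. Fixed, permeabilized cells immunostained for p53 (Cy5) with Hoechst; imaged at 20x, fluorescence analyzed bidirectionally against DMSO.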
# [18] = ATG_E_Box_CIS: Attagene CIS-FACTORIAL HepG2 Assay for human Enhancer Box (E-box) (AID 2282936); details: HepG2 E-box cis-reporter transcription, actives raise or lower the signal
# Method in brief: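 Multiplexed CIS reporter system in transiently transfected HepG2 cells measures native transcription factor activity. Reporter RNA after 24 h exposure is profiled by RT-PCR-capillary electrophoresis.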
# Retinoic acid receptor alpha (Homo sapiens), sequence (P10276 whole entry, looked up): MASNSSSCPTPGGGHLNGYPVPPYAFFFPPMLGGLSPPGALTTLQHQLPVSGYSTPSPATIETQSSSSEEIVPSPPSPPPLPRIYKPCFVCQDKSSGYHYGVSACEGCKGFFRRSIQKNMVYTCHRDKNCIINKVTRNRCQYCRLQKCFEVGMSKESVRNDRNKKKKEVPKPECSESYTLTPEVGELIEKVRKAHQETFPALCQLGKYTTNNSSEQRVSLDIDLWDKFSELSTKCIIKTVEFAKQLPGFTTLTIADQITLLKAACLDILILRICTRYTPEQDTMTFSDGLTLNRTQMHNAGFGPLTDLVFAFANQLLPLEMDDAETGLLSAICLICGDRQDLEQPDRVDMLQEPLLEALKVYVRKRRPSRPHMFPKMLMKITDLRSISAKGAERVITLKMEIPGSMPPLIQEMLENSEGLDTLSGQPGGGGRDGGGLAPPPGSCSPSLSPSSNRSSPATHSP
# Aryl hydrocarbon receptor (Homo sapiens), sequence (P35869 whole entry, looked up): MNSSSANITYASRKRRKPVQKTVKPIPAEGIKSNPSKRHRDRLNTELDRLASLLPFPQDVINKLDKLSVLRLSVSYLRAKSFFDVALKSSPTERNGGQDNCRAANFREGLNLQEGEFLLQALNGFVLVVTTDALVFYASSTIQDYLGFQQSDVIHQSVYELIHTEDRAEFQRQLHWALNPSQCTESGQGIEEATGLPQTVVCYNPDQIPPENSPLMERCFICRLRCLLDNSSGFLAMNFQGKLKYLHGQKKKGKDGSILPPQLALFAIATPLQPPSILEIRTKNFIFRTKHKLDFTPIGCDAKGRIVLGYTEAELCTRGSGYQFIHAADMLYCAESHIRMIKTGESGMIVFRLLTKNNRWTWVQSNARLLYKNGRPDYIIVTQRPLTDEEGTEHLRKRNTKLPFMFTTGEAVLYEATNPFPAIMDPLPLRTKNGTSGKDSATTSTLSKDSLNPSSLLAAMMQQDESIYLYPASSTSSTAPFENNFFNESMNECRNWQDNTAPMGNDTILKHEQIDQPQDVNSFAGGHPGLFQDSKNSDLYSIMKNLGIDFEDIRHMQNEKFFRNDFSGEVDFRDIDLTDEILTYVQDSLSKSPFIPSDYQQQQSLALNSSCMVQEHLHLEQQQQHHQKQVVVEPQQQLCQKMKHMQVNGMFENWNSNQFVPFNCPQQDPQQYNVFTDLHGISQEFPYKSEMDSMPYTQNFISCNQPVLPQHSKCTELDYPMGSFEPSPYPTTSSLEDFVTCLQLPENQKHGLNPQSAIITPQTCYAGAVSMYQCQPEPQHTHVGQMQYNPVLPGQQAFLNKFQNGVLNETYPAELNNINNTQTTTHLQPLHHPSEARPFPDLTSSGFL
# CCAAT/enhancer-binding protein beta (Homo sapiens), sequence (P17676 whole entry, looked up, the tested form may be a part): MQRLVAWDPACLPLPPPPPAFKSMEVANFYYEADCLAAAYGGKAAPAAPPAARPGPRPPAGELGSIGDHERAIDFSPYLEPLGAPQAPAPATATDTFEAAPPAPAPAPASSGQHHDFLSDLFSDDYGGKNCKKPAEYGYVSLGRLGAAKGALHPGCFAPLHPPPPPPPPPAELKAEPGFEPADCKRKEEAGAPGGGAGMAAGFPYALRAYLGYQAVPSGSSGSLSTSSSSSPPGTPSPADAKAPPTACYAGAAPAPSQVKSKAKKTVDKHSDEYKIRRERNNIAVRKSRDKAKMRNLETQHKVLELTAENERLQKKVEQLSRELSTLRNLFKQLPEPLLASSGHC
# Transcription factor E2F1 (Homo sapiens), sequence (Q01094 whole entry, looked up): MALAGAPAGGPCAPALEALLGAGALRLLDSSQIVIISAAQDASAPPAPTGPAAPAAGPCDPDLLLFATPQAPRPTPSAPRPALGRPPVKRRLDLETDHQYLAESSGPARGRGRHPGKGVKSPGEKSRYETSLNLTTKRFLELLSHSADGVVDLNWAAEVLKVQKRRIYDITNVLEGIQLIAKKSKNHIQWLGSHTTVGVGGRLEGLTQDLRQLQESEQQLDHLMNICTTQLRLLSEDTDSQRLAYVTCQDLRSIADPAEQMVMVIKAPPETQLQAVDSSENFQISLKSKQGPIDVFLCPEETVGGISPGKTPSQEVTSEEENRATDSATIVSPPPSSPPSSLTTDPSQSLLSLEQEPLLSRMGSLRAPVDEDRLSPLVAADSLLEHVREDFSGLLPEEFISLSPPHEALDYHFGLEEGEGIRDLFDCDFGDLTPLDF
smiles,measurement,setting,value
COc1c(Cl)ccc(Cl)c1C(=O)O,outcome,[1],inactive
same,outcome,[2],inactive
same,outcome,[3],inactive
same,outcome,[4],inactive
same,outcome,[5],inactive
same,outcome,[6],inactive
same,outcome,[7],inactive
same,outcome,[8],inactive
same,outcome,[9],inactive
same,outcome,[10],inactive
same,outcome,[11],inactive
same,outcome,[12],inactive
same,outcome,[13],inactive
same,outcome,[14],inactive
CCN(CC)C(=O)c1cccc(C)c1,outcome,[1],inactive
same,outcome,[2],inactive
same,outcome,[3],inactive
same,outcome,[4],inactive
same,outcome,[15],inactive
same,outcome,[5],inactive
same,outcome,[6],inactive
same,outcome,[7],inactive
same,outcome,[8],inactive
same,outcome,[9],inactive
same,outcome,[10],inactive
same,outcome,[11],inactive
same,outcome,[12],inactive
same,outcome,[13],inactive
same,outcome,[14],inactive
CCOC(=O)c1ccc(O)cc1,outcome,[1],inactive
same,outcome,[2],inactive
same,outcome,[16],inactive
same,outcome,[3],inactive
same,outcome,[4],inactive
same,outcome,[17],inactive
same,outcome,[5],inactive
same,AC50,[6],100 µM (active)
same,outcome,[6],inactive
same,outcome,[7],inactive
same,outcome,[8],inactive
same,outcome,[9],inactive
same,outcome,[10],inactive
same,outcome,[11],inactive
same,AC50,[12],166 µM (active)
same,outcome,[12],inactive
same,outcome,[13],inactive
same,outcome,[14],inactive
CCCCC(CC)CN1C(=O)C2C3C=CC(C3)C2C1=O (centres undefined),outcome,[1],inactive
same,AC50,[2],85.7 µM (active)
same,outcome,[3],inactive
same,outcome,[4],inactive
same,outcome,[17],inactive
same,outcome,[15],inactive
same,outcome,[5],inactive
same,outcome,[6],inactive
same,outcome,[7],inactive
same,AC50,[8],85.4 µM (active)
same,outcome,[9],inactive
same,AC50,[10],69.6 µM (active)
same,outcome,[11],inactive
same,AC50,[12],45.3 µM (active)
same,outcome,[14],inactive
same,outcome,[18],inactive
C#CCOC(=O)[C@@H](C)Oc1ccc(Oc2ncc(Cl)cc2F)cc1,outcome,[1],inactive
same,outcome,[2],inactive
same,outcome,[3],inactive
same,outcome,[4],inactive
same,outcome,[17],inactive
same,outcome,[5],inactive
same,outcome,[6],inactive
same,outcome,[7],inactive
same,outcome,[8],inactive
same,outcome,[9],inactive
same,outcome,[10],inactive
same,outcome,[11],inactive
same,outcome,[12],inactive
same,outcome,[13],inactive
same,outcome,[14],inactive
COCCO,outcome,[1],inactive
same,outcome,[2],inactive
same,outcome,[3],inactive
same,outcome,[4],inactive
same,outcome,[17],inactive
same,outcome,[5],inactive
same,outcome,[6],inactive
same,outcome,[7],inactive
same,outcome,[8],inactive
same,outcome,[9],inactive
same,outcome,[10],inactive
same,outcome,[11],inactive
same,outcome,[12],inactive
same,outcome,[13],inactive
same,outcome,[14],inactive
same,outcome,[18],inactive
